# Screening data (PubChem BioAssay)
# Nrf2 inh – Nrf2 qHTS screen for inhibitors; A549 ARE-Fluc reporter, luciferase luminescence, 18-24 h; Potency, µM (top dose mostly 46 µM), actives largely listed as inhibitors; actives 2.1% (n = 360,000); AID 504444, 2011; note: nearly all actives have a fitted effect of over 60% in size
#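 A549 ARE_Fluc cells (5000/well, 5% FBS OPTI-MEM) pre-incubated 2 h, then treated with compounds 18-24 h at 37C/5% CO2 in concentration-response. CellTiter-Fluor viability read first; BugLite luciferase luminescence after 15 min at room temperature gives Nrf2 activity.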
# HepG2 tox – qHTS for Inhibitors of TGF-b: Cytotox Counterscreen. HepG2 CAGA-GFP viability, ATP luminescence, 18 h. Potency, µM (top dose mostly 46.1 µM), hits mostly cytotoxic. actives 0.76% (n = 410,000)
#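 HepG2 CAGA-GFP cells (1000/well, DMEM with 1% FBS) received compound, then TGF-beta at 500 pg/mL final, and were incubated 18 hours at 37 degrees C. Viability was read by CellTiter-Glo luminescence. Media-only wells were set as complete cell-killing and DMSO as no toxicity.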
# A549 tox – Nrf2 qHTS screen for inhibitors: counterscreen for cytotoxicity; A549 ARE-Fluc cells, CellTiter-Fluor viability, 18-24 h; Potency, µM (series often up to 46 µM), most hits filed as inhibitors; actives 0.16% (n = 390,000)
#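 A549 ARE-Fluc cells in 5% FBS OPTI-MEM, 5000 cells/well, rested 2 h then exposed to compounds in concentration-response for 18-24 h at 37 °C. Viability by CellTiter-Fluor fluorescence (Ex 405/Em 525) after 30 min; luciferase luminescence (BugLite, 15 min, RT) read afterwards.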
# S2 tox – Viability Counterscreen for Primary qHTS for Inhibitors of ATXN expression; S2 cells (HEK-293 line with an ATXN2-luciferase reporter) viability, CellTiter-Fluor protease fluorescence, 24 h; Potency, µM (doses to about 56.7 µM), hits mostly cytotoxic; actives 0.49% (n = 400,000); AID 651635, 2014; note: nearly all actives have a fitted effect of over 40% in size
# ATXN2 expr inh – Primary qHTS for Inhibitors of ATXN expression; HEK-293 ATXN2-luciferase reporter, luminescence, 24 h; Potency, µM (titrated, usually from 57 µM), most hits filed as inhibitors; actives 0.72% (n = 360,000); AID 1745845, 2022; note: nearly all actives have a fitted effect of over 55% in size
#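 qHTS (up to 57 uM final) was run with 24 h compound exposure of reporter cells at 37 °C. Each well was multiplexed: SteadyGlo luminescence measured ATXN2-luciferase expression after a fluorogenic Gly-Phe-AFC viability readout (25 uM final).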
# TGFb SMAD3 inh – qHTS for Inhibitors of TGF-b; HepG2 CAGA-GFP TGF-b/SMAD3 reporter, GFP fluorescence, 18 h; TGF-beta stimulated, 500 pg/mL final; Potency, µM (titrated, usually from 46.1 µM), usual class: inhibitors; actives 1.2% (n = 410,000); note: nearly all actives have a fitted effect of over 65% in size
#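 HEPG2 CAGA-GFP reporter cells (1000/well, DMEM with 1% FBS) received compounds, then recombinant TGF-beta at 500 pg/mL final for 18 hours at 37 degrees C. Per-cell GFP summed per well was normalised to unstimulated and stimulated DMSO controls before curve fitting.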
# A number is an active result; - = inactive; ? = inconclusive; . = no result given; [ ] = another dose, or the depositor's remark. Only some compounds are listed: those with a hit (about 3.8% of all), similar ones and a draw of the others. Calls come from the whole dose curve; as a rule, active = well fitted curve in the direction sought with a large enough effect; inconclusive = small, poorly fitted or top-dose-only effect, or another doubt; inactive = no such curve, though single readings can be large; an effect the other way counts as inactive or inconclusive.
SMILES,Nrf2 inh,HepG2 tox,A549 tox,S2 tox,ATXN2 expr inh,TGFb SMAD3 inh
C#Cc1ccc([C@H]2C=C(C(=O)N3CCN(Cc4ccccc4)CC3)O[C@@H](OCc3ccc(CO)cc3)C2)cc1,?,-,-,-,-,-
O=C(O)C1=CC(O)C(O)[C@H](O)C1 (stereo partly specified),.,.,.,.,-,.
Cc1cc(NC(=O)CC2(CC(=O)O)CCCC2)n(C)n1,-,-,-,-,-,-
OC1CCCN(Cc2c3ccccc3cc3ccccc23)C1 (stereo unspecified),?,-,-,-,18µM,-
Cc1cc(S(=O)(=O)Nc2ccc(-c3ccc(N4CCCCCC4)nn3)cc2)c(C)cc1Cl,.,-,-,?,-,-
CC(O)(c1cccc(F)c1)c1nc(-c2cccc(F)c2)cs1 (stereo unspecified),.,-,.,-,-,7.94µM
C=CCn1c(O)c(N=NC(=S)Nc2ccccc2F)c2ccccc21,?,-,?,?,?,?
c1ccc2oc(Cc3ccc(Cc4nc5ccccc5o4)cc3)nc2c1,25.9µM,-,-,-,-,-
CC1=CC(C)(C)Nc2ccc(OC(=O)c3cccnc3)cc21,?,12.6µM,.,?,?,-
COc1ccc(S(=O)(=O)c2nnn(-c3cc(Cl)c(OC)cc3OC)c2C)cc1,-,-,-,-,?,-
Cc1ccc(NC(=O)CSc2ccccc2)cc1S(=O)(=O)N1CCCCC1,23µM,-,-,?,-,?
O=C(CN1CCOCC1)N/N=C/c1ccco1,-,-,-,-,-,-
CCCCCCCC[n+]1c(C)n(-c2ccccc2)c2ccc(NC(C)=O)cc21,12µM,-,-,-,-,?
O=C(CN1C(=O)C2(SCC(=O)N2c2cccc(Cl)c2)c2ccccc21)NCCc1ccccc1 (stereo unspecified),-,-,?,-,?,11µM
COc1ccccc1NS(=O)(=O)c1cc(NC(=O)Nc2cccc(C)c2)ccc1N1CCCCC1,-,-,-,-,-,-
COc1ccccc1OCC(=O)N/N=C/C=C/c1ccc([N+](=O)[O-])o1,?,-,?,?,?,10µM
Cc1ccc(Oc2nc3c(c(=O)n(Cc4ccccc4)c(=O)n3C)n2C)cc1C,18µM,-,-,-,-,-
CSc1nc(C2CC2)cc(-c2cccs2)c1C#N,?,-,?,-,-,5.6µM
COc1ccc(Cl)cc1C(=O)Nc1ccc(-c2nnc3n2CCCCC3)cc1,23µM,-,-,-,-,?
CN(C)S(=O)(=O)c1ccc(-c2csc(N/N=C/c3ccco3)n2)cc1,-,-,-,?,?,?
CCOc1cc(CNC(C)(C)CO)cc(Br)c1OCc1ccc(Cl)cc1Cl,?,13µM,-[1.84 µM],.,?,?
O=C1C(C2=C(O)c3ccccc3C2=O)=Nc2ccccc21,?,11µM,.,?,?,-
N#CC(c1ccccc1)c1ccc2c(C(F)(F)F)cc(C(F)(F)F)nc2n1 (stereo unspecified),26µM,-,?,?,?,?
Cc1ccc(Cl)cc1N1CCN(CCCNc2ncnc3onc(-c4ccc(F)cc4)c23)CC1,?,-,?,-,-,-
CC(C)COCc1ccc(O)c2ncccc12,-,-,-,-,?,10µM
SMILES,Nrf2 inh,HepG2 tox,A549 tox,S2 tox,ATXN2 expr inh,TGFb SMAD3 inh
N=c1n(Cc2ccccc2)c2ccccc2n1CC(O)COc1ccc(Cl)cc1Cl (stereo unspecified),?,11µM,?,.,-[11.3 µM],?
Cc1ccc(C(=O)c2oc3ccccc3c2NC(=O)c2cc(-c3ccccc3O)n[nH]2)cc1,?,-,-,.,-,-
O=C(Nc1ccc(OC(F)(F)F)cc1)Nc1cccc([N+](=O)[O-])c1,21µM,7.9µM,?,16µM,?,?
CCc1ccc(-c2cc(C(=O)Nn3cnnc3)c3ccccc3n2)cc1,9.2µM,8.9µM,-,-,?,?
Cc1c(C(=O)OCC2CCCCC2)[nH]c2c1C(=O)CC(c1ccccc1Cl)C2 (stereo unspecified),-,-,-,-,-,-
CCCN1CCC(=O)N([C@H](CN=[N+]=[N-])CC(C)C)CC1,-,-,-,-,-,?
CCOC(=O)c1c(C)[nH]c(C2=NNC(=Nc3ccc(OCC)cc3)SC2)c1C,?,-,-,?,-,-
CC(C)[C@H](NC(=O)c1ccccc1F)C(=O)OCCN1C(=O)c2ccccc2C1=O,-,-,-,-,-,-
CCOc1cccc(C2C=C(c3ccc4c(c3)OCO4)NC(c3ccc(Br)cc3)N2)c1O (stereo unspecified),-,-,-,.,.,?
CC(=O)Nc1cccc(-c2ccnc3c2CC(C)(C(=O)NCc2ccncc2)O3)c1 (stereo unspecified),.,-,.,-,-,-
Cc1nn(-c2ccccc2)c(Cl)c1CN(C(=O)CCl)c1ccc(Cl)cc1,-,7.94µM,-,11.2µM,14.1µM,10µM
Cc1cc(C)n(-c2nc(N(c3ccccc3)c3ccccc3)nc(-n3nc(C)cc3C)n2)n1,.,-,?,8.91µM,10µM,?
S=C(NCC1CCCO1)N1CCc2ccccc2C1 (stereo unspecified),-,-,-,-,-,-
C[C@@H]1CC[C@]2(C(=O)O[C@@H]3O[C@H](CO)[C@@H](O)[C@H](O)[C@H]3O)CC[C@]3(C)C(=CCC4[C@@]5(C)CC[C@H](O[C@@H]6OC[C@H](O)[C@H](O[C@@H]7O[C@H](CO)[C@@H](O)[C@H](O)[C@H]7O)[C@H]6O)C(C)(C)C5CC[C@]43C)C2[C@]1(C)O (stereo partly specified),-,-,-,-,-,-
COc1cc2c(cc1OC)C1(Nc3c-2c(-c2ccccc2)nn3-c2ccccc2)C(=O)Nc2ccccc21 (stereo unspecified),?,-,?,-,-,16µM
CC1CCc2c(sc3nnn(CC(=O)Nc4ccccc4Cl)c(=O)c23)C1 (stereo unspecified),-,-,-,?,-,-
O=C(NCc1c(Cl)cccc1Oc1ccccc1)c1ccccc1,?,-,-,-,-,-
Cc1ccccc1CSc1nc2n(n1)C(c1cccs1)C1=C(CCCC1=O)N2 (stereo unspecified),?,-,-,-,-,?
COc1ccc(N=N/C(=C\O)C(=O)c2cccs2)cc1,?,-,-,?,?,?
Cc1cccc(N2CCN(C(=O)Cn3nc(Cc4cccnc4)c4ccccc4c3=O)CC2)c1C,16.4µM,-,-,.,.,?
CCC(=O)Nc1nnc(C(C)(C)C)s1,-,-,-,-,-,-
O=S(=O)(Nc1nc2ccccc2nc1NCC1CCCO1)c1cccc(Cl)c1 (stereo unspecified),-,-,-,-,-,?
